Consider 15 compounds from PubChem BioAssay (NCATS).

Assay [1] deals with Cytochrome P450 1A2 (Homo sapiens) (UniProt P05177). The assay is described as follows: p450-cyp1a2 (AID 410; calls by dose curve; further: potency means the concentration at half of the fitted maximal effect). Put shortly: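 Read-out is luminescence from luciferin produced by CYP1A2 demethylation of Luciferin-ME (100uM, at Km). Detection reagent stopped the 60 min NADPH-dependent reaction; signals were normalized to 57 uM furafylline.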
Assay [2] addresses Glucocorticoid receptor (Homo sapiens) (UniProt P04150). The assay is described as follows: GR-GFP Redistribution (AID 450;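 active means compounds whose dose series gives a full or clear partial fitted curve of increased nuclear translocation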; further: potency means the concentration at half of the fitted maximal effect). The settings on record: U2OS GR-GFP nuclear translocation, laser cytometry, 2 h.
The target is the same in assay [3]. The assay is described as follows: GR-EFC Redistribution (AID 451; calls by dose curve; further: potency means the concentration at half of the fitted maximal effect). The settings on record: CHO-K1 GR-EFC translocation, beta-gal luminescence, 2 h. Put shortly:
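CHO-K1 cells stably expressing nuclear-localized β-gal enzyme acceptor and GR fused C-terminally to the enzyme donor fragment; ligand-driven nuclear translocation restores β-gal by complementation. Compounds titrated up to 46 uM final, 2 h at 37 °C; luminescence read.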

Assay [4] deals with Mitogen-activated protein kinase 10 (Mus musculus) (UniProt Q61831). The assay is described as follows: JNK3 AlphaScreen Assay (AID 530; active means well fitted curve in either direction with a large enough effect, not every such curve was filed as active;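 further: kinase came from lysate of stimulated human HepG2 cells; signal reports phosphorylation of biotinylated GST-cJun 1-79 at Ser73 with 10 µM ATP; series mostly up to about 57 µM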). Put shortly: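 Biotinylated GST-cJun(1-79) served as substrate for JNK3 in HepG2 lysates stimulated with IL-1beta and TNF-alpha. ATP was 10 uM final, pH 7.6. Ser73 phosphorylation was quantified by AlphaScreen (680 nm excitation).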
Assay [5] has as its target 3',5'-cyclic-AMP phosphodiesterase 4B (Homo sapiens) (UniProt Q07343). The assay is described as follows: qHTS Assay for Inhibitors of PDE-IV (AID 607; active means well fitted activation curve with a large enough effect in the main read-out, with a control signal flat, not every such curve was filed as active). The method, boiled down:
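The readout is membrane depolarisation from a cAMP-sensing CNG channel, detected with a potential dye at ex 535/em 590. Cells were HEK293-derived (endogenous PDE-IV) at 1000 cells/well, titrated up to 22.9 uM final.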
A general note: qHTS replaces the single test concentration by a dilution series.

In assay [6] the target is Cytochrome P450 2C9 (Homo sapiens) (UniProt P11712). The assay is described as follows: qHTS Assay for Inhibitors and Substrates of Cytochrome P450 2C9 (AID 883). Further: potency means the concentration at half of the fitted maximal effect; nearly all actives have a fitted effect of over 60% in size. Put shortly: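 A luminogenic readout tracked human CYP2C9 (10nM) converting deoxyluciferin (100uM, at KM) in 25mM KPO4 during 60 min at 37C with regenerated NADPH. Values normalized to 57uM sulphaphenazole as complete inhibition.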

In assay [7] the target is Cytochrome P450 3A4 (Homo sapiens) (UniProt P08684). The assay is described as follows: qHTS Assay for Inhibitors and Substrates of Cytochrome P450 3A4 (AID 884). Further: nearly all actives have a fitted effect of over 50% in size. Further: potency means the concentration at half of the fitted maximal effect. Put shortly:
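Luminescent readout of luciferin produced by CYP3A4 (20 nM) dealkylation of Luciferin-PPXE, 25 uM (its KM). NADPH-driven reaction ran 60 min at RT after 10 min compound preincubation; data scaled to 57 uM ketoconazole as 100% inhibition.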

Assay [8] has the same target. The assay is described as follows: qHTS Assay for Activators of Cytochrome P450 3A4 (AID 885). Further: nearly all actives have a fitted effect of over 65% in size. The method, boiled down:
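Activators are scored by enhanced luminescence from CYP3A4 conversion of luciferin-PPXE (25uM, equal to KM) to luciferin, after 60 min at RT with an NADPH-regenerating system.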

Assay [9] addresses Cytochrome P450 2D6 (Homo sapiens) (UniProt P10635). The assay is described as follows: qHTS Assay for Inhibitors and Substrates of Cytochrome P450 2D6 (AID 891). Further: potency means the concentration at half of the fitted maximal effect; nearly all actives have a fitted effect of over 60% in size. The method, boiled down: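 Luminescent read-out of luciferin formed by 5 nM human CYP2D6 demethylating 30 uM Luciferin-ME EGE (Km level) over 60 min at room temperature after NADPH regeneration addition. Data normalized to full inhibition by 1.43 uM quinidine.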

In assay [10] the target is Ubiquitin carboxyl-terminal hydrolase 1 (Homo sapiens) (UniProt O94782). The assay is described as follows: Inhibitors of USP1/UAF1: Pilot qHTS (AID 504865).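 Further: rhodamine fluorescence freed from ubiquitin-rhodamine substrate followed over time; top concentration of the series differs between compounds; nearly all actives have a fitted effect of over 35% in size.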 Put shortly: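 In 50mM HEPES pH 7.8 containing 0.5mM EDTA, 1mM TCEP, 0.1 mg/ml BSA and 0.01% Tween-20, 1nM USP1/UAF1 is exposed to compound for 15 min, then Ub-Rho (150nM final) is added and fluorescence is read over time.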

The target in assay [11] is DNA dC->dU-editing enzyme APOBEC-3G (Homo sapiens) (UniProt Q9HC16). The assay is described as follows: qHTS for inhibitors of Vif-A3G interactions: Validation (AID 588379). Put shortly: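 Yellow fluorescence (Ex 488, Em 500-530) of Vif-coexpressing HeLa A3G-eYFP cells, scanned by Acumen cytometer, reports blocked A3G degradation. Cells plated at 700/well overnight at 37 deg C before compound addition, then a further overnight compound incubation at 37 deg C.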

For assay [12], the system named is Zika virus NS2B-NS3 protease. The assay is described as follows: Primary screen GU AMC qHTS for Zika virus inhibitors (AID 1347154). Further: nearly all actives have a fitted effect of over 70% in size. Put shortly:
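Unlinked Zika NS2B hydrophilic domain/NS3 protease domain noncovalent complex (25 nM final) in 10 mM Tris-HCl pH 8.0, 0.01% Tween 20, with AMC peptide substrate. Fluorescence (ex 340, em 450 nm) change over 15 min, room temperature; percent inhibition fitted to 4-parameter Hill equation.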

Assay [13] in a line: Primary qHTS for small molecule stabilizers of the endoplasmic reticulum resident proteome: Secreted ER Calcium Modulated Protein (SERCaMP) assay (AID 1508630). Put shortly: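 The SH-SY5Y reporter protocol was run at 3 concentrations up to 38.3 uM (primary) or 11 concentrations (follow-up): 16 h compound, 100 nM thapsigargin for 4 h, then extracellular luciferase luminescence.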

The target of assay [14] is Cytochrome P450 2C19 (Homo sapiens) (UniProt P33261). The assay is described as follows: qHTS Assay for Inhibitors and Substrates of Cytochrome P450 2C19 (AID 899). Further: potency means the concentration at half of the fitted maximal effect; nearly all actives have a fitted effect of over 60% in size. The method, boiled down:
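NADPH-dependent conversion of Luciferin-H EGE (10uM, at KM) by 5nM enzyme in 50mM KPO4, 60 min at 37C following 10 min compound preincubation. Stopped with luciferin detection buffer; luminescence read after 20 min.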

The structures appear in SMILES notation. A number with no mark means an inactive call. Records with an inconclusive call do not appear. Calls of active or inactive are those of the source. Unless noted, the call rests on the fitted dose curve; in most records, active means well fitted curve in the direction sought with a large enough effect; inconclusive means small, poorly fitted or top-dose-only effect, or another doubt; inactive means no such curve, though single readings can be large; an effect the other way counts as inactive or inconclusive.

Chain of 3',5'-cyclic-AMP phosphodiesterase 4B (Homo sapiens) (Q07343 whole entry, looked up): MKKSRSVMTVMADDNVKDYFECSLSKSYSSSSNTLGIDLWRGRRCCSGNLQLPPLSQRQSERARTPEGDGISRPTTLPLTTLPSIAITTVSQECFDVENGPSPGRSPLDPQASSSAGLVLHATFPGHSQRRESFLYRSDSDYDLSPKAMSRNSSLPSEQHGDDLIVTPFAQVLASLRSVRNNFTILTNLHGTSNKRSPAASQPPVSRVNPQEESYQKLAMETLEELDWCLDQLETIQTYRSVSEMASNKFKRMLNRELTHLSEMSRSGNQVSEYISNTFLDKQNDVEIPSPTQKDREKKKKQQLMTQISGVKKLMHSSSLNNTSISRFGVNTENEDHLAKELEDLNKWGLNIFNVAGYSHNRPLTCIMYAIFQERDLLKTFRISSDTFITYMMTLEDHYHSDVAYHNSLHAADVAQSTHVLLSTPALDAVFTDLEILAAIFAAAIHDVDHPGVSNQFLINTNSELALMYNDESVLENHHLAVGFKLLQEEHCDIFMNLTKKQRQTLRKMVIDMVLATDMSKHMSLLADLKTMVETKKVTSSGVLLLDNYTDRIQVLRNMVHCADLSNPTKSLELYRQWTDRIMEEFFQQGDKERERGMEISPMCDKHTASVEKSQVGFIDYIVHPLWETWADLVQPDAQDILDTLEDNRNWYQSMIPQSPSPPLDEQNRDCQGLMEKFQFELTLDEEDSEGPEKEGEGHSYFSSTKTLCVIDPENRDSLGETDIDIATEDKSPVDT
Chain of Glucocorticoid receptor (Homo sapiens) (P04150 whole entry, looked up): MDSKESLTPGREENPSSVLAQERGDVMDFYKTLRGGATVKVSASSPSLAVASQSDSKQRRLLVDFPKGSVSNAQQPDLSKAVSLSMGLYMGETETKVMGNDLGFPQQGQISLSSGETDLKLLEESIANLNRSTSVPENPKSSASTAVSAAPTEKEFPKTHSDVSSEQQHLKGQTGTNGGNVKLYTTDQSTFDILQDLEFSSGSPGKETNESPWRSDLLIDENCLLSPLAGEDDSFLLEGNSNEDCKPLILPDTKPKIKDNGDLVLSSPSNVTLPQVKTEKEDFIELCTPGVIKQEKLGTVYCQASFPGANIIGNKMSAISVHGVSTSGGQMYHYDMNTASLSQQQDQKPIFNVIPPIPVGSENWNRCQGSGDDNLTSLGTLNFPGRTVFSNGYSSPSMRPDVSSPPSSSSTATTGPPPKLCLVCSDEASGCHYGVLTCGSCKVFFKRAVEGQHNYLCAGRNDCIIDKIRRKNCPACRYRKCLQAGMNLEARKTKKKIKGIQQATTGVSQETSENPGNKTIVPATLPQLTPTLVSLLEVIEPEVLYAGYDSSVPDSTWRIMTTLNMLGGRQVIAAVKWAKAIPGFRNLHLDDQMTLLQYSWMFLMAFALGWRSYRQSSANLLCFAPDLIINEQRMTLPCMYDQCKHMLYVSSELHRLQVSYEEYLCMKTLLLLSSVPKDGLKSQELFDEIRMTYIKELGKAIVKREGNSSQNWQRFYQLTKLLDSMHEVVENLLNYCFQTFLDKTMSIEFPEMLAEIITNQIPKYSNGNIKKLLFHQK
Chain of Cytochrome P450 2D6 (Homo sapiens) (P10635 whole entry, looked up): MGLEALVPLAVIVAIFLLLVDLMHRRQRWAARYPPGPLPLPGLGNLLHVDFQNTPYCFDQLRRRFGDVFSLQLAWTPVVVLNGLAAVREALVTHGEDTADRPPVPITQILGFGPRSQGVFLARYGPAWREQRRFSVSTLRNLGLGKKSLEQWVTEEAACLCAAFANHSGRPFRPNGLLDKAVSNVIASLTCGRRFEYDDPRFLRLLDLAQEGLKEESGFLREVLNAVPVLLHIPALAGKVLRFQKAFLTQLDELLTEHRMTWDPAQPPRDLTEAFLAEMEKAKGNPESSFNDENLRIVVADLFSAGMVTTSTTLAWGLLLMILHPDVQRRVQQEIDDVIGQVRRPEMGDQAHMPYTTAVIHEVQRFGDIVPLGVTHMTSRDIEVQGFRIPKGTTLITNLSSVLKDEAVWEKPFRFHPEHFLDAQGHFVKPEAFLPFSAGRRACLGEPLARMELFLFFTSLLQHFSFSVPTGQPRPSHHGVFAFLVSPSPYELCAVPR
Chain of Cytochrome P450 1A2 (Homo sapiens) (P05177 whole entry, looked up): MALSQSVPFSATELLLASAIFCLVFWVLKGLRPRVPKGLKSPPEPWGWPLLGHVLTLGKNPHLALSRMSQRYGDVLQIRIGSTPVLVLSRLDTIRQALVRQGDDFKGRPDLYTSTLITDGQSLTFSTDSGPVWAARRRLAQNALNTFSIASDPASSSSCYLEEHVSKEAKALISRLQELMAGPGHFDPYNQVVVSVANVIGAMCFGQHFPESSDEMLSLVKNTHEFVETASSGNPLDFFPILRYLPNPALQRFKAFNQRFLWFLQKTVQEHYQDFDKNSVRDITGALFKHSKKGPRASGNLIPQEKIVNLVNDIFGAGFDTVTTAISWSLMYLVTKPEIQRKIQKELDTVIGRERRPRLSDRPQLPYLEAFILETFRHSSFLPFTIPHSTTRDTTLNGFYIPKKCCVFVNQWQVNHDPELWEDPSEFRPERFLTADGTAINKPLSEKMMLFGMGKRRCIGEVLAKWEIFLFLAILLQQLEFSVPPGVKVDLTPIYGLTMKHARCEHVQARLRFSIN
Chain of DNA dC->dU-editing enzyme APOBEC-3G (Homo sapiens) (Q9HC16 whole entry, looked up): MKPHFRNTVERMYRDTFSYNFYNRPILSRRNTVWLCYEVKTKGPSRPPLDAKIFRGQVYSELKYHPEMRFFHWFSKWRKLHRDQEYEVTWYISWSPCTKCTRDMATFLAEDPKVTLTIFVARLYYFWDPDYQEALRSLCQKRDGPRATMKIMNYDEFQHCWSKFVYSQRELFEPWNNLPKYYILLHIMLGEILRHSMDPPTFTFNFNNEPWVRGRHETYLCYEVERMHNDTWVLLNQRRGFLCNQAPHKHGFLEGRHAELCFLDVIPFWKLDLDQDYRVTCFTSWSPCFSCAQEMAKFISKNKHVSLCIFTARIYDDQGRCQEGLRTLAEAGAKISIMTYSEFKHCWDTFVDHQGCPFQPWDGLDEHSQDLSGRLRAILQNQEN
Chain of Cytochrome P450 3A4 (Homo sapiens) (P08684 whole entry, looked up): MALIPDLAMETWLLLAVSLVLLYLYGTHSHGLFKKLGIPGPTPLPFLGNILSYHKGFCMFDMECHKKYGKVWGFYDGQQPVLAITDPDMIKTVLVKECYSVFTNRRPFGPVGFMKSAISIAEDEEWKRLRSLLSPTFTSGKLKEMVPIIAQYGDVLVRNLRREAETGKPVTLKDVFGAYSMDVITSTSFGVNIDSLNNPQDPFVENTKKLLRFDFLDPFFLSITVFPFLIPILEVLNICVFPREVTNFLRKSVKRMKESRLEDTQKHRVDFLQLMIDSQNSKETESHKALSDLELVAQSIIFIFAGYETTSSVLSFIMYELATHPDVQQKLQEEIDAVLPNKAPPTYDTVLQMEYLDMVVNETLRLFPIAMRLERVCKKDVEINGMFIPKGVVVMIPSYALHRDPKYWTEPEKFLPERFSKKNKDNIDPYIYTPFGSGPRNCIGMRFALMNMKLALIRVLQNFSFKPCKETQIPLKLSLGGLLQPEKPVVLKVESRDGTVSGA
Chain of Ubiquitin carboxyl-terminal hydrolase 1 (Homo sapiens) (O94782 whole entry, looked up): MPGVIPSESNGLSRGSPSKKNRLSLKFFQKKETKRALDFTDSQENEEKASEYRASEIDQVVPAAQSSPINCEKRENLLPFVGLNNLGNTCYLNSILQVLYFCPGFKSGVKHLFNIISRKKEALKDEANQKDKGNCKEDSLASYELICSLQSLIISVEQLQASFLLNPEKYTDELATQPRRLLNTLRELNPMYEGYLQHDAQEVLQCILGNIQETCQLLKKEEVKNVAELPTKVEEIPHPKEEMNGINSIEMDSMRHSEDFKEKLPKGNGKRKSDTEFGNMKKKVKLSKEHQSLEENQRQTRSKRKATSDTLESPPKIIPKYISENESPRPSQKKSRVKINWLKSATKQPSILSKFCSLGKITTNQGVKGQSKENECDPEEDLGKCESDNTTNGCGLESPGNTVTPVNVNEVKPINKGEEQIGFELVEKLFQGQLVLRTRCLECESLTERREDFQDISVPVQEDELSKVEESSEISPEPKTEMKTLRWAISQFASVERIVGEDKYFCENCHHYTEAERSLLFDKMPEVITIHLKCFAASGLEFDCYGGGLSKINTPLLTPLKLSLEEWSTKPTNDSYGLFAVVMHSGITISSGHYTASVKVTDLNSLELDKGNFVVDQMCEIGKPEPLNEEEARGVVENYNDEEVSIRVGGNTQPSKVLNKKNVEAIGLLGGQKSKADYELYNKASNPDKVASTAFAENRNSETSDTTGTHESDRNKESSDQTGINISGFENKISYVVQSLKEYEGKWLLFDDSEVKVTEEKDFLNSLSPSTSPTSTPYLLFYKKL
Chain of Cytochrome P450 2C19 (Homo sapiens) (P33261 whole entry, looked up): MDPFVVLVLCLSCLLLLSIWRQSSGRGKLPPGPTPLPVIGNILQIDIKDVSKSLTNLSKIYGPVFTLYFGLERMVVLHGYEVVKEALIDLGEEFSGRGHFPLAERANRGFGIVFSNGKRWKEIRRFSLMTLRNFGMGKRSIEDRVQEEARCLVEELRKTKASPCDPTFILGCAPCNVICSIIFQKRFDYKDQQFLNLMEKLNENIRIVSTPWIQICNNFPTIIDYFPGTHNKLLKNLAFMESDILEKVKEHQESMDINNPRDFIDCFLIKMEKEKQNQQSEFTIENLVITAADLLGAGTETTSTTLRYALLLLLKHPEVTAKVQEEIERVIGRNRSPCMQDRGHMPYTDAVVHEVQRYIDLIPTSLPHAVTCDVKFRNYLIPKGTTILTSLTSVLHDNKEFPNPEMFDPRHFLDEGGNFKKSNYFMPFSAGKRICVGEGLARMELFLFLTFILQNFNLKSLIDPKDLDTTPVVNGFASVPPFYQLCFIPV

Take `C[C@@H](CCCCC(=O)Nc1ccc(C(F)(F)F)cc1)NCCc1cnc[nH]1`: the Potency result in assay [1], in assay [4], in assay [5], in assay [8], in assay [10] and in [11] was “inactive” throughout. Moreover, the Potency result in assay [12] and in [13] was “inactive” each time. For the same compound, the Potency in assay [2] is over 46 µM; in assay [3], over 46 µM; in assay [6], 7.94 µM (active); in assay [7], 5.01 µM (active); in [9], 5.01 µM (active).

In the case of `COc1cc2c(cc1OC)C(c1ccc(N)cc1)=NNC(=O)C2`, the Potency in [2] and in [3] was over 46 µM each time. For the same compound, the Potency entry in [4], in assay [5], in [8], in assay [11], in [12] and in [13] was “inactive” throughout.

For the compound `CC(=O)O[C@H](CC(=O)O)C[N+](C)(C)C`, the Potency in assay [2] and in assay [3] was over 46 µM throughout. Further, the Potency result in assay [4], in assay [11], in assay [12] and in assay [13] was “inactive” in each case.

On to `Cc1ccc(-c2nn(CC(C)(C)C)c3ncnc(N)c23)cc1`, for which the Potency in assay [2] and in [3] was over 46 µM each time. Besides, the Potency entry in assay [4], in assay [11], in [12] and in assay [13] was “inactive” in each case.

In the case of `CC1(C)CC(=O)C([C@H]2C3=C(CC(C)(C)CC3=O)Oc3ccccc32)C(=O)C1`, the Potency in assay [2] and in [3] was over 46 µM in each case. Also, the Potency result in assay [5], in [10], in assay [11], in [12] and in [13] was “inactive” throughout.

For the compound `O=S(=O)(NCCCCCCc1ccccc1)c1cccc2c(Cl)cccc12`, the Potency in assay [1] was 15.8 µM (active); in assay [2] it was over 46 µM; in assay [3], over 46 µM; in assay [7] it was 2.51 µM (active). The Potency result in [11], in assay [12] and in [13] was “inactive” throughout.

As for `COc1cc(OC)c(C(=O)CCCCN2CCC3(CC2)NC(=O)NC3=O)cc1NS(=O)(=O)c1ccc(C(F)(F)F)cc1`, the Potency result in assay [1], in assay [5], in [8], in assay [11], in [12] and in assay [13] was “inactive” each time. The Potency in [2] and in assay [3] was over 46 µM in each case.

`NC1(C(=O)O)CC(C(=O)O)C1` (stereo unspecified): the Potency in [2] and in assay [3] was over 46 µM in each case. For the same compound, the Potency result in assay [4], in assay [5], in assay [7], in assay [10], in [11] and in [12] was “inactive” in each case. Also, the Potency entry in assay [13] was “inactive”.

With `NC1=NCCCC1`, the Potency in assay [2] and in assay [3] was over 46 µM each time. The Potency entry in [4], in assay [5], in assay [10], in assay [11], in assay [12] and in assay [13] was “inactive” throughout.

On to `O=C(NC1CCN(Cc2ccccc2)CC1)c1ccc(I)cc1`, for which the Potency in [2] and in [3] was over 46 µM each time. Further, the Potency entry in [4], in assay [5], in [7], in assay [10], in assay [11] and in [12] was “inactive” each time. In addition, in [13], the Potency entry was “inactive”.

As for `COc1cc(COc2cc(N)c(Cl)cc2C(=O)CCC2CCN(CCNS(C)(=O)=O)CC2)cc(OC)c1`, the Potency result in [1], in assay [4], in assay [8], in [11], in assay [12] and in assay [13] was “inactive” each time. For the same compound, the Potency in [2] is over 46 µM; in assay [7], 2 µM (active); in assay [9], 0.794 µM (active).

For `COc1ccc(OC)c2c(=S)c3ccccc3[nH]c12`, the Potency in [1] was 0.0631 µM (active); in assay [2] it was over 46 µM; in [3], over 46 µM; in assay [7] it was 7.94 µM (active). For the same compound, the Potency result in assay [5], in assay [8], in assay [11], in [12] and in assay [13] was “inactive” each time.

As for `COc1cccc(C=NC=Nc2cccc(OC)c2)c1`, the results for the Potency in assay [1], in assay [2] and in assay [3] were 1 µM (active), over 46 µM and over 46 µM, respectively. The Potency result in assay [8], in assay [11], in assay [12] and in assay [13] was “inactive” each time.

Consider `C[C@H](O)CO[C@H]1[C@H]2O[C@H]3[C@H](O)[C@@H](O)[C@@H](O[C@H]4[C@H](O)[C@@H](O)[C@@H](O[C@H]5[C@H](O)[C@@H](O)[C@@H](O[C@H]6[C@H](O)[C@@H](OC[C@H](C)O)[C@@H](O[C@H]7[C@H](O)[C@@H](OC[C@H](C)O)[C@@H](O[C@H]8[C@H](O)[C@@H](O)[C@@H](O[C@@H]([C@@H]1O)[C@@H](CO)O2)O[C@@H]8CO)O[C@@H]7CO)O[C@@H]6CO)O[C@@H]5CO)O[C@@H]4CO)O[C@@H]3CO`, for which the Potency in assay [2] and in [3] was over 46 µM each time. Further, the Potency result in assay [4], in [11], in assay [12] and in assay [13] was “inactive” each time.

On to `CS(=O)(=O)Nc1ccc([N+](=O)[O-])cc1OC1CCCCC1`, for which the Potency in assay [1] is 3.98 µM (active); in assay [2] it was over 46 µM; in assay [3], over 46 µM; in assay [9], 0.0501 µM (active); in assay [14], 0.0794 µM (active). Besides, the Potency entry in assay [8], in [11], in assay [12] and in assay [13] was “inactive” in each case.
